# Screens from PubChem BioAssay.
# Shown are actives, neighbours in structure and some others; about 4.3% of the full set was active somewhere.
# NR3A LBD binder: NR3A (human) ligand-binding domain modulation. NR3A LBD differential scanning fluorimetry, Tm shift; 0% = protein alone, 100% = glycine-bound protein. 2.5% of 340,000 active. AID 1259313. Tm shift relative to glycine control, % at 25 µM;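 active means melting temperature shift of at least 10% of the positive control shift, at one fixed dose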
# rCAG binder: molecules binding r(CAG) RNA repeats; r(CAG) RNA repeat, TO-PRO-1 dye displacement fluorescence; inhibition, % at 3 µM; 1.3% of 370,000 active;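 active means inhibition above the plate cutoff, the mean of all test compounds on that plate plus 3 SD, cut at about 35% in these data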;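 further: 0% = DMSO alone and 100% = 100 µM mitoxantrone as full dye displacement; higher means more dye released from RNA so lower well fluorescence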
# NadD block: inhibitors of Staphylococcus aureus NadD | 0.78% of 360,000 active | purified NadD enzyme, colorimetric absorbance read-out | inhibition, % at 20 µM | AID 602399; in the data active means inhibition above about 26%
# FAS TE block: FAS thioesterase (human) inhibition; inhibition, % at 15 µM; AID 602261; 0.67% of 360,000 active; recombinant FAS-TE, OMFH fluorogenic substrate, fluorescence endpoint;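 active means compounds whose normalised, plate-corrected inhibition of enzyme fluorescence in the single-dose primary screen is 50% or more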;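 further: 0% = DMSO with enzyme and 100% = substrate without enzyme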
# Starred values were filed as active, the others as inactive; i = inactive; nt = no result shown.
SMILES,NR3A LBD binder,rCAG binder,NadD block,FAS TE block
CCc1cc2c(nc1CC)CCCN2S(=O)(=O)c1ccccc1C,nt,1.4,nt,nt
O=C(Nc1ccc2ccccc2c1)c1cccc([N+](=O)[O-])c1,30.3*,10.4,4.7,32.9
CC1CCN(c2ccccc2NC(=O)c2cc([N+](=O)[O-])ccc2N2CCOCC2)CC1,-2.2,-4.7,6.6,33.9
COc1ccc(S(=O)(=O)Nc2ccc(S(=O)(=O)Nc3ccc(F)cc3)cc2)cc1C,16.4*,46.8*,-2.7,21.0
COC(=O)C1CN(Cc2cn(Cc3ccc(C)cc3)nn2)CCS(=O)(=O)N1Cc1ccc(F)cc1 (stereo unspecified),nt,0.2,nt,nt
CC(=O)Nc1ccc(-c2cn3cc(C)ccc3n2)cc1,19.6*,0.9,3.2,-5.6
COc1ccc(CCNC(=O)c2cccs2)cc1,30.9*,0.8,-8.6,-3.8
O=C(Nc1ccc(-c2cn3ccccc3n2)cc1)c1ccco1,24.3*,-4.3,-6.4,-4.5
O=C(NCC(c1cccnc1)N1CCN(c2ccccc2F)CC1)OCc1ccccc1 (stereo unspecified),11.7*,-6.5,5.7,3.0
O=S(=O)(Nc1nc2ccccc2nc1Nc1ccc(N2CCOCC2)cc1)c1cc(Cl)ccc1Cl,19.9*,5.7,23.4,22.9
Oc1c(Br)cc(Br)cc1CNc1cnc2ccccc2c1,23.9*,18.4,7.3,26.2
Cc1c(C2Nc3ccccc3C2C)[nH]c2ccccc12 (stereo unspecified),nt,6.2,nt,nt
O=C(Nc1cccc(F)c1)c1cccnc1NCCc1ccccc1,16.5*,3.9,-1.4,29.1
O=C(CCc1ccccc1)N[C@H]1[C@@H](O)CCC[C@]12C(=O)N(Cc1ccccc1)c1ccccc12,nt,3.7,nt,nt
COc1ccc(NC(=O)c2ccc(NC(=O)c3cccs3)cc2)cc1,25.6*,-2.3,-1.1,-3.0
Cc1ccc(NC(=O)COC(=O)C2CC3C=CC2C3)cc1S(=O)(=O)N1CCCCC1 (stereo unspecified),-7.4,-2.5,-9.5,21.0
N#Cc1ccc(S(=O)(=O)NCC2CCN(C(=O)C(=O)c3cc4ccccc4o3)CC2)cc1,nt,5.9,nt,nt
COc1cccc2c1C(CCCC(=O)O)CCC2 (stereo unspecified),-4.4,1.4,-4.7,-11.6
Cc1cc(C)c(NS(=O)(=O)c2ccc(NC(=O)c3cccs3)cc2)c(C)c1,25.4*,4.7,-2.1,2.6
CC(C)c1[nH]nc2c1C(c1cccc(C(F)(F)F)c1)N(Cc1ccccc1)C2=O (stereo unspecified),nt,-0.4,nt,nt
COc1ccc(Cn2ccc3ccc(-c4ccc5ccn(C(=O)C6CCC6)c5c4)cc32)cc1,nt,17.2,nt,nt
CCCCCCCCN1C(=O)[C@@H](CC(=O)NCCCN2CCCC2=O)C[C@@]2(C(=O)OC)C1=C[C@H](C(C)C)O[C@@H]2C1CC1,nt,1.1,nt,nt
O=C(/C=C/c1ccccc1)NC(NC(=S)Nc1ccc(Cl)cc1Cl)C(Cl)(Cl)Cl (stereo unspecified),20.1*,nt,14.4,12.5
CN(CCCOC(=O)c1cccs1)C1CN(Cc2cn(Cc3ccccc3Cl)nn2)S(=O)(=O)C1 (stereo unspecified),nt,3.4,nt,nt
COC(=O)C1=C(C)N(C)C(=NCC2CC2)NC1c1ccc(F)cc1 (stereo unspecified),nt,7.8,nt,nt
SMILES,NR3A LBD binder,rCAG binder,NadD block,FAS TE block
C=CCN1[C@H](Cc2ccccc2)COc2cccc(N3CCSCC3)c2S1(=O)=O,nt,1.6,nt,nt
COc1ccccc1CCn1cnc(-c2ccccc2OC)c1CC(C)C,nt,1.3,nt,nt
COc1ccc(C(=O)NCCc2c[nH]c3ccccc23)cc1,10.0*,-2.6,1.9,-2.1
COc1ccc(-c2csc(NC(=O)C3CCN(c4ncnc5sc(C)c(C)c45)CC3)n2)cc1OC,0.5,12.2,8.7,29.2
Cc1noc(NS(=O)(=O)c2ccc(NC(=O)CS(=O)(=O)c3ccccc3)cc2)c1C,-5.4,14.5,-3.1,0.3
CC(OC(=O)c1ccc(NS(=O)(=O)c2ccc3[nH]c(=O)[nH]c3c2)cc1)C(N)=O (stereo unspecified),2.2,3.4,-6.5,-3.8
O=C(N/N=C/c1ccccc1C(=O)O)c1ccccc1Br,2.1,-2.4,-2.5,0.8
Cc1c(CC(=O)Nc2ccc(Cl)cc2)sc2ccc(Cl)cc12,28.2*,1.9,-5.6,9.3
Cc1occc1C(=O)N/N=C/c1c(O)ccc2ccccc12,32.1*,13.1,-2.0,7.1
COc1ccc(Cl)cc1NC(=S)NCCc1c[nH]c2ccccc12,28.7*,19.2,-8.5,26.4
O=C(N/N=C/c1c[nH]c2ccccc12)C1CC1(c1ccccc1)c1ccccc1 (stereo unspecified),13.0*,15.2,16.7,24.9
COc1ccc(C2CC(c3cccc(Cl)c3)=NN2c2ccc(S(N)(=O)=O)cc2)cc1 (stereo unspecified),28.4*,12.2,17.5,19.1
CCCC[C@H](C(=O)N(C)c1ccccc1)[C@@H](O)c1ccc(C(C)=O)cc1,nt,-3.7,nt,nt
CCOC(=O)Nc1ccc2c(c1)Nc1ccccc1S2,12.3*,17.2,12.7,26.9
COc1ccc(NC(=O)/C=C/c2cccc(Br)c2)cn1,32.6*,-11.4,0.6,3.6
Nc1ccc(C23CC4CC(CC(CO)(C4)C2)C3)cc1,1.4,-2.1,-0.5,-4.7
Cc1cc(/C=C2\SC(=S)N(Cc3ccco3)C2=O)c(C)n1-c1cccnc1,3.3,-0.4,29.4,-62.4
O=C(N/N=C/c1c[nH]c2ccccc12)C1CC1c1ccccc1 (stereo unspecified),10.4*,10.0,4.7,13.1
COc1ccc(/C=N/NC(=O)c2cccc([N+](=O)[O-])c2)c2ccccc12,33.7*,-0.3,2.6,5.0
Cn1c(Cc2cccs2)nnc1SCC(=O)Nc1ccc2c(c1)OCO2,nt,0.9,nt,nt
COc1cc(C(=O)NC2CCCCN(C(C)C)C2=O)cc(OC)c1OC (stereo unspecified),nt,0.7,nt,nt
COc1ccc(C(=O)Nc2ccc3ccccc3c2)cc1,21.1*,0.6,-4.5,3.4
COc1ccc(CNC(=O)c2cc(-c3cc(C)cc(C)c3O)n[nH]2)cc1,-0.9,4.4,-8.0,1.3
CC(=O)Nc1ccc(N=Cc2c(O)ccc3ccccc23)cc1,39.4*,-2.7,0.4,-4.2
CCNC(=O)N(C)[C@H]1C[C@H]2c3[nH]c4cccc(-c5cccc(F)c5)c4c3CCN2C(=O)[C@H]1[C@H](C)O,nt,6.4,nt,nt
SMILES,NR3A LBD binder,rCAG binder,NadD block,FAS TE block
COC(=O)C1=C(C)N=c2s/c(=C/c3cccs3)c(=O)n2C1c1ccc(F)cc1 (stereo unspecified),-6.0,8.3,25.9,14.3
Cc1ccc(/C=C/C(=O)c2ccccc(=O)c2O)cc1C,-0.8,28.6,10.0,8.2
O=C(CSc1nc2ccccc2c(=O)n1-c1ccc(F)cc1)Nc1ccc2c(c1)CCC2,0.2,5.4,14.1,48.1
CC(=NO)C1CCC2C3CCC4=CC(=NO)CCC4(C)C3C(=O)CC12C (stereo unspecified),17.7*,-2.5,-2.3,-7.5
CO[C@@H]1[C@H](O)CC[C@]2(O)CN(c3ccc(F)cc3)[C@](C)([C@H](O)CC=C(C)C)[C@@H]12,nt,5.0,nt,nt
Cc1cc(/C=C2/C(=O)NN(c3ccccc3)C2=O)c(C)n1-c1ccc(O)cc1,-3.5,28.1,3.6,-9.3
O=C(CCc1nc(-c2ccccc2F)no1)NCCc1c[nH]c2ccccc12,nt,3.0,nt,nt
Cc1ccc(S(=O)(=O)N2CCOC2CNC(=O)C(=O)NCCN(C)C)cc1 (stereo unspecified),12.6*,-1.0,-2.5,-5.9
O=C(N/N=C/c1ccncc1)c1ccc(NC(=O)c2cccc(Cl)c2)cc1,21.6*,1.0,5.8,-0.3
